The values below come from PubChem BioAssay (Tox21).

Values without a mark were called inactive. Inconclusive results are not listed. Activity calls are given as the source filed them. Unless noted, calls follow the shape of the full dose curve.

Test [1] is described as follows: qHTS assay to identify small molecule agonists of the sonic hedgehog signaling (Shh) pathway (AID 1259368).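 Also: NIH/3T3-derived 3T3Gli1-Luc cells carrying a stable Gli1-driven firefly luciferase reporter; series mostly up to about 92 µM; nearly all actives have a fitted effect of over 15% in size.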 The gist of the method: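 Stable NIH/3T3 Gli1-Luc reporter clone; 24 hr cpd exposure after a 4 hr settling period; luminescence endpoint.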
For orientation: In qHTS, concentration-response curves come from the screen itself.

Test [2] is described as follows: qHTS assay to identify small molecule antagonists of the sonic hedgehog signaling (Shh) pathway (AID 1259369). Also: nearly all actives have a fitted effect of over 45% in size. The gist of the method:
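Gli1 transcriptional reporter (firefly Luc) in NIH/3T3 background, conditioned-medium activated. 24hr exposure, luminescence endpoint.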

The nature of test [3]: qHTS assay to identify small molecule agonists of the androgen receptor (AR) signaling pathway in the presence of an antagonist - cell viability counter screen (AID 1259379; active = well fitted curve in the direction sought with a large enough effect in the repeat runs; an effect the other way counts as inactive or inconclusive;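 also: MDA-kb2 human breast cancer cells carrying an MMTV luciferase reporter; series mostly up to about 92 µM; nearly all actives have a fitted effect of over 25% in size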). The method in brief:
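Counter screen for cell viability run in parallel with the AR agonist-mode luciferase assay. MDA-kb2 cells were co-treated with nilutamide (3.0uM final) and compounds, then incubated 16 hr at 37C, and CellTiter-Fluor fluorescence was measured.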

Test [4] can be described thus: qHTS assay to identify small molecule agonists of the estrogen receptor beta (ER-beta) signaling pathway - cell viability counter screen (AID 1259380; active = well fitted curve in the direction sought with a large enough effect in the repeat runs; an effect the other way counts as inactive or inconclusive; also: nearly all actives have a fitted effect of over 30% in size; also: potency is read from the fitted curve at half-maximal effect). The gist of the method:
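In this qHTS counter screen, HEK293T cells carrying an ER-beta/UAS beta-lactamase reporter, grown in 2% charcoal-stripped FBS, received compound for 16 hr; ATP-based CellTiter-Glo luminescence was then read after 30 min at room temperature.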

Test [5] concerns the target Androgen receptor (Homo sapiens) (UniProt P10275). The test is described as follows: qHTS assay to identify small molecule agonists of the androgen receptor (AR) signaling pathway in the presence of an antagonist (AID 1259381). Also: nearly all actives have a fitted effect of over 15% in size. Also: potency is read from the fitted curve at half-maximal effect. The method in brief:
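AR antagonist background: nilutamide 3.0uM final. Cell line: MDA-kb2, MMTV-driven luciferase, responsive to both AR and GR. Exposure 16hr, 37C, no CO2; ONE-Glo luminescence.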

The target of test [6] is Estrogen receptor (Homo sapiens) (UniProt P03372). In words: qHTS assay to identify small molecule agonists of the estrogen receptor alpha (ER-alpha) signaling pathway in the presence of an antagonist (AID 1259383). Also: top concentration of the series differs between compounds; nearly all actives have a fitted effect of over 15% in size. The method in brief:
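ER-alpha agonism measured under antagonist challenge: 10.0nM ICI-182,780 (final) plus compound, 15 concentrations, 22hr, VM7Luc4E2 ERE-luciferase cells. Read by luminescence.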

Test [7] can be described thus: qHTS assay to identify small molecule agonists or antagonists of the thyroid stimulating hormone receptor (TSHR) signaling pathway - wild type cell line counter screen (AID 1259384). The gist of the method: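 Wild-type HEK293 cells were plated 18 h at 37 C/5% CO2, pin-dosed with compound plus Ro20-1724 medium, held 30 min at room temperature, then given cAMP-d2 and anti-cAMP-cryptate; fluorescence was read after 1 h. Fifteen concentrations, triplicate.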

In test [8] the target is Progesterone receptor (Homo sapiens) (UniProt P06401). In words: qHTS assay to identify small molecule antagonists of the progesterone receptor (PR) signaling pathway (AID 1346795; active = well fitted inhibition curve with a large enough effect in the signal ratio in the repeat runs, not every such curve was filed as active; the % refers to the signal ratio). The method in brief: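 PR-UAS-bla HEK293T cells carrying a UAS-driven beta-lactamase reporter were plated in medium with 2% charcoal-stripped FBS and rested 6 hr at 37C. Compounds were added with 1 nM R5020 (final) for 16 hr, then FRET substrate loaded 2 hr at room temperature.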

Test [9] can be described thus: qHTS assay to identify small molecule antagonists of the progesterone receptor (PR) signaling pathway - cell viability counter screen (AID 1346798; active = well fitted curve in the direction sought with a large enough effect in the repeat runs; an effect the other way counts as inactive or inconclusive; also: series mostly up to about 92 µM; nearly all actives have a fitted effect of over 50% in size). The method in brief:
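PR-UAS-bla HEK293T cells in medium with 2% charcoal-stripped FBS were treated with compounds plus R5020 for 16 hr at 37C. Cell viability was then read by CellTiter-Glo luminescence after 30 min at room temperature in the same wells.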

Test [10] is described as follows: qHTS assay to identify small molecule agonists of the progesterone receptor (PR) signaling pathway - cell viability counter screen (AID 1346799). Also: nearly all actives have a fitted effect of over 45% in size. The gist of the method:
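PR-UAS-bla HEK293T cells, 3,000 per well in medium with 2% charcoal-stripped FBS, were preincubated 6 hr at 37C, then exposed to compounds for 16 hr; viability was read as CellTiter-Glo luminescence after 30 min at room temperature.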

Test [11] in a line: qHTS assay to identify small molecule antagonists of the TGF-beta/Smad signaling pathway - cell viability counter screen (AID 1346824; active = well fitted curve in the direction sought with a large enough effect in the repeat runs; an effect the other way counts as inactive or inconclusive; also: nearly all actives have a fitted effect of over 50% in size). The method in brief: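 SBE-bla HEK 293T cells were plated overnight at 37 C, then given compounds in DMSO plus TGF-beta1 (added as 0.25 ng/mL solution) for 5 hr. After the bla read, CellTiter-Glo was added to the same wells and luminescence read after 30 min at room temperature.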

A short description of test [12]: qHTS assay to identify small molecule agonists of the TGF-beta/Smad signaling pathway - cell viability counter screen (AID 1346829; active = well fitted curve in the direction sought with a large enough effect in the repeat runs; an effect the other way counts as inactive or inconclusive; also: top concentration of the series differs between compounds; nearly all actives have a fitted effect of over 45% in size). The gist of the method: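 HEK 293T SBE-bla line, 5 hr compound exposure at 37 C, multiplexed CellTiter-Glo viability read by luminescence.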
The nature of test [13]: qHTS assay to identify small molecule agonists of the TGF-beta/Smad signaling pathway (AID 1346859; active = well fitted activation curve with a large enough effect in the signal ratio in the repeat runs, not every such curve was filed as active; the % refers to the signal ratio; also: series mostly up to about 77 µM). The gist of the method:
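HEK 293T cells stably carrying a beta-lactamase reporter driven by the Smad binding element were seeded overnight, exposed to DMSO-dissolved compounds for 5 hr at 37 C, 5% CO2, then loaded with FRET substrate for 2 hr at room temperature.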

In test [14] the target is Estrogen receptor beta (Homo sapiens) (UniProt Q92731). In words: qHTS assay to identify small molecule antagonists of the estrogen receptor beta (ER-beta) signaling pathway (AID 1259378; active = well fitted inhibition curve with a large enough effect in the signal ratio in the repeat runs, not every such curve was filed as active; the % refers to the signal ratio). The gist of the method: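 ER-beta-UAS-bla HEK293T (GripTite) cells in 2% charcoal-stripped FBS medium were preincubated 6 hr at 37C, dosed with compound, then stimulated with 1 nM E2 (final) for 16 hr; beta-lactamase reporter read by B/G FRET fluorescence after 2 hr substrate loading.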

Test [15] is described as follows: qHTS assay to identify small molecule antagonists of the estrogen receptor beta (ER-beta) signaling pathway - cell viability counter screen (AID 1259382; active = well fitted curve in the direction sought with a large enough effect in the repeat runs; an effect the other way counts as inactive or inconclusive; also: series mostly up to about 92 µM; nearly all actives have a fitted effect of over 55% in size). The method in brief:
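HEK293T ER-beta-UAS-bla, 2% charcoal-stripped FBS; compounds + 1nM E2 16 hr 37C; CellTiter-Glo luminescence, 30 min RT.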

The target of test [16] is Thyrotropin receptor (Homo sapiens) (UniProt P16473). In words: qHTS assay to identify small molecule antagonists of the thyroid stimulating hormone receptor (TSHR) signaling pathway (AID 1259385). Also: nearly all actives have a fitted effect of over 20% in size. The gist of the method: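 TSHR-HEK293 cells were plated and held 18 h at 37C/5% CO2, then given compound plus Ro20-1724 and stimulated with TSH at 1.5 ng/mL final. After 30 min at room temperature, cAMP was detected with cAMP-d2/anti-cAMP-cryptate (1 h) by fluorescence.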

Test [17] has as its target Progesterone receptor (Homo sapiens) (UniProt P06401). The test is described as follows: qHTS assay to identify small molecule agonists of the progesterone receptor (PR) signaling pathway (AID 1346784). Also: nearly all actives have a fitted effect of over 30% in size. The gist of the method:
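PR-UAS-bla HEK 293T cells carrying a UAS-driven beta-lactamase reporter were seeded in medium with 2% charcoal-stripped FBS, preincubated 6 hr at 37C, then exposed to compounds in DMSO for 16 hr; agonism was read by LiveBLAzer B/G FRET fluorescence.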

The target of test [18] is Thyrotropin-releasing hormone receptor (Homo sapiens) (UniProt P34981). In words: qHTS assay to identify small molecule antagonists of the thyrotropin-releasing hormone receptor (TRHR) signaling pathway (AID 1346877; active = well fitted inhibition curve with a large enough effect in the repeat runs, not every such curve was filed as active; also: series mostly up to about 51 µM). The method in brief: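 Human TRHR in HEK293 cells; inhibition of the intracellular calcium rise triggered by 1 nM TRH was followed by fluorescence over 3 min. Compounds were run at 15 concentrations, three replicates each.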

A short description of test [19]: qHTS assay to identify small molecule agonists of the estrogen receptor alpha (ER-alpha) signaling pathway in the presence of an antagonist - cell viability counter screen (AID 1259386; active = well fitted curve in the direction sought with a large enough effect in the repeat runs; an effect the other way counts as inactive or inconclusive;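 also: series mostly up to about 92 µM; cells exposed to compounds for 22 h at 37 °C before the viability read; nearly all actives have a fitted effect of over 30% in size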). The gist of the method:
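Steps: 5-day stripped-FBS culture; seed and incubate 24hr; add ICI-182,780 (10.0nM final); pin 15-point compound titration; incubate 22hr at 37C; add CellTiter-Fluor at 21hr; read fluorescence.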
% is scaled to controls: 0 for no effect and ±100 for the full control effect.

Chain of Androgen receptor (Homo sapiens) (P10275 whole entry, looked up): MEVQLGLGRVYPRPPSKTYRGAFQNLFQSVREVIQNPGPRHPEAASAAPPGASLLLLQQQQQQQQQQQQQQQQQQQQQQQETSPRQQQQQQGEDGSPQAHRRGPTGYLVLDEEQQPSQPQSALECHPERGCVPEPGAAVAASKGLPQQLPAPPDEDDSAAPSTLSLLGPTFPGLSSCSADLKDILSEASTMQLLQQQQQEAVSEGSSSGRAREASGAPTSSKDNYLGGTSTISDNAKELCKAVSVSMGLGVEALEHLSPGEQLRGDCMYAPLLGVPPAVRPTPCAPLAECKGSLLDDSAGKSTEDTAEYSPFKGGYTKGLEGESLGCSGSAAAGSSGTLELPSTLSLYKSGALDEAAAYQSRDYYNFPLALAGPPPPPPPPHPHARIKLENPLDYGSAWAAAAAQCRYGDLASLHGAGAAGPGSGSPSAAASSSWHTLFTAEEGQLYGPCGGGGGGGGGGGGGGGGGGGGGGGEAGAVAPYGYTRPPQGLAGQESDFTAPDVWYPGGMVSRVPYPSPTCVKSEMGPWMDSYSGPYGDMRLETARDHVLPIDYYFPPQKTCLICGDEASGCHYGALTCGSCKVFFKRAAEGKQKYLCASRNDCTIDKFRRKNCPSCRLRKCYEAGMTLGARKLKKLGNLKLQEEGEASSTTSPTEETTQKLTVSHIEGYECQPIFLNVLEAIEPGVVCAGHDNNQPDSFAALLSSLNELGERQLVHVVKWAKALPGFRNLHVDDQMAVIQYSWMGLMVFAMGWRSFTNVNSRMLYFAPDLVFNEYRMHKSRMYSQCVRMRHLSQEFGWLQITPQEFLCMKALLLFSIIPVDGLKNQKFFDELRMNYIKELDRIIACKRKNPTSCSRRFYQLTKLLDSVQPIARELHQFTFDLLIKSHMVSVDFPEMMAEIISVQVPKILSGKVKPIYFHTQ
Chain of Thyrotropin receptor (Homo sapiens) (P16473 whole entry, looked up): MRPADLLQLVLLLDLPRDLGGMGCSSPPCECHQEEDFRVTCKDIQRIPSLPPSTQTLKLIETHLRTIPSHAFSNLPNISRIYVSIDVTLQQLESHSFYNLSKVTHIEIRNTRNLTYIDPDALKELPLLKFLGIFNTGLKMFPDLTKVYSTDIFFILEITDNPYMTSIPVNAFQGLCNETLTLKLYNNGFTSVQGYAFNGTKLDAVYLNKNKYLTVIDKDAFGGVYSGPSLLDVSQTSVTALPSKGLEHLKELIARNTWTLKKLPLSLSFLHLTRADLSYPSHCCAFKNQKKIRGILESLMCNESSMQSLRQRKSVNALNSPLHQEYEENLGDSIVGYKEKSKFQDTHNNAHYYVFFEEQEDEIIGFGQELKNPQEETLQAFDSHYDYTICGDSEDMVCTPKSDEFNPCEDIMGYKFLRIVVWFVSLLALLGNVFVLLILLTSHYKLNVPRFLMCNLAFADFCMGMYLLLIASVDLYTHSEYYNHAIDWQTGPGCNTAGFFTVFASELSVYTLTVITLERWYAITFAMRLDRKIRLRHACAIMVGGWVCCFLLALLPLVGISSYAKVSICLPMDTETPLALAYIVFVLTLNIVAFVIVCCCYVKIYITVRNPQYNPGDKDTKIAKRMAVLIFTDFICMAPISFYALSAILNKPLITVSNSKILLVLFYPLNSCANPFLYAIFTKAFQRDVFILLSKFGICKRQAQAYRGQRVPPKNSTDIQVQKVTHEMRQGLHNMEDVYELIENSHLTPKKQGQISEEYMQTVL
Chain of Thyrotropin-releasing hormone receptor (Homo sapiens) (P34981 whole entry, looked up): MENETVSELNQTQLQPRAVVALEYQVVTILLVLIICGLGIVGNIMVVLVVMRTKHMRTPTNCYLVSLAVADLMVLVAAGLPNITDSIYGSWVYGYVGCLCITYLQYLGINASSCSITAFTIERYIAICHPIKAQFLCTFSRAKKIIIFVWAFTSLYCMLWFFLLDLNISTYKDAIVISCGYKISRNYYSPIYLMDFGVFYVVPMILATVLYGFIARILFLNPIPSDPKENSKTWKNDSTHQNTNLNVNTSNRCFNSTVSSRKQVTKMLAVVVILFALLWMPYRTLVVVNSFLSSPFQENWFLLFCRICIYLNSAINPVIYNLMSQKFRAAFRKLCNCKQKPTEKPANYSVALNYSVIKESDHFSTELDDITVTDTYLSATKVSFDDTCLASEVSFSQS
Chain of Estrogen receptor (Homo sapiens) (P03372 whole entry, looked up): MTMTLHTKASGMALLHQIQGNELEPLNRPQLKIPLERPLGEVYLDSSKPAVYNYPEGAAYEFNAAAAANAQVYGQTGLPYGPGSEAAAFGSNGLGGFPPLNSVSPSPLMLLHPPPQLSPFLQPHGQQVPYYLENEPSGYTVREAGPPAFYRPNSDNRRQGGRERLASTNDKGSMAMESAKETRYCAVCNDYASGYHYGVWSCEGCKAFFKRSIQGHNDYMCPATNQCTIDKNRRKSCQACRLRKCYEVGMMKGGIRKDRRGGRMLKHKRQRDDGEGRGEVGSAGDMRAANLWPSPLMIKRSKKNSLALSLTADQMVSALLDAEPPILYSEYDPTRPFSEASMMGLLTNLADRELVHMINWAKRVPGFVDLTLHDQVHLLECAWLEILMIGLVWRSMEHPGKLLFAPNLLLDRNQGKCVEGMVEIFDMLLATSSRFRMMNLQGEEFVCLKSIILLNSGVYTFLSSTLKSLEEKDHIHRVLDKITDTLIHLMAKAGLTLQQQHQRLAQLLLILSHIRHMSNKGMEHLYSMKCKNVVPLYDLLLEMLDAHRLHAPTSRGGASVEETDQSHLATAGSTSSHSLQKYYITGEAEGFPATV
Chain of Progesterone receptor (Homo sapiens) (P06401 whole entry, looked up): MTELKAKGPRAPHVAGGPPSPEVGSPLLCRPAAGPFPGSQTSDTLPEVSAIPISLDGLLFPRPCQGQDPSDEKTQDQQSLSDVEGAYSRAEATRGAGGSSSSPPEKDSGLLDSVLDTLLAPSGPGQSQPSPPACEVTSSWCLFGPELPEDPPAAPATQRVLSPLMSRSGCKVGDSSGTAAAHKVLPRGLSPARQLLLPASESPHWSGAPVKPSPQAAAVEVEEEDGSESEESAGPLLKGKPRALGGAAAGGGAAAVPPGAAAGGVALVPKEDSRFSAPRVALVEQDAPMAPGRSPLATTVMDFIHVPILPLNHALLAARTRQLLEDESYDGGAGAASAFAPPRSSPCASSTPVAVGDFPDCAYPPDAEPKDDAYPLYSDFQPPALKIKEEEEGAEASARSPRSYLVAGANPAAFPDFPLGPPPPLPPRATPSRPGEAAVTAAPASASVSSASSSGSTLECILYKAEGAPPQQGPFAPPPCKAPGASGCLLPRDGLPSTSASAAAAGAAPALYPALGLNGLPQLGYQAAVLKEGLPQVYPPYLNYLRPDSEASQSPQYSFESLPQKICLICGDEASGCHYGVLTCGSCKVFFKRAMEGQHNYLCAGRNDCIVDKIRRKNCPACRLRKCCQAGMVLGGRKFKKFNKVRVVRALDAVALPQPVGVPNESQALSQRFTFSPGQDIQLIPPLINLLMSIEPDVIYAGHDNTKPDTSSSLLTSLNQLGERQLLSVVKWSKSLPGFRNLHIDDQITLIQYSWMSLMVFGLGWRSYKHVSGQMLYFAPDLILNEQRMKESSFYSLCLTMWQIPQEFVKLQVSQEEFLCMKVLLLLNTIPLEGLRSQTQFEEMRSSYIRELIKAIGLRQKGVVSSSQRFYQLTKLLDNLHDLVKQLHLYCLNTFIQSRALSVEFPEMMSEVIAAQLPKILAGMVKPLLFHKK
Chain of Estrogen receptor beta (Homo sapiens) (Q92731 whole entry, looked up): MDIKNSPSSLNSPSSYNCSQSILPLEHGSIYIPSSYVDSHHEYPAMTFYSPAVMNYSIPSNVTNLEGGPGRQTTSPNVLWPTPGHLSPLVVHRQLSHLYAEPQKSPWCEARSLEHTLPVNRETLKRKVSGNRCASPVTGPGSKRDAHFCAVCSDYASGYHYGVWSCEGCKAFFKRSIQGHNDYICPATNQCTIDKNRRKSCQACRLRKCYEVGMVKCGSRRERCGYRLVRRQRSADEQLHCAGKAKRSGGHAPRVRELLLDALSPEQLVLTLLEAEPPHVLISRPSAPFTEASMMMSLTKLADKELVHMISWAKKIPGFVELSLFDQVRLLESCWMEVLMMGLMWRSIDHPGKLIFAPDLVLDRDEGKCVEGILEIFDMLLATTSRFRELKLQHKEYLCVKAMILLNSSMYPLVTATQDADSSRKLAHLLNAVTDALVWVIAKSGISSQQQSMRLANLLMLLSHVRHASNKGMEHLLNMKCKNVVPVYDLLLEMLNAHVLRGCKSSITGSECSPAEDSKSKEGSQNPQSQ

For `NC(CO)C(=O)NNCc1ccc(O)c(O)c1O` (centres undefined), the outcome in test [1], in test [6], in test [7], in test [11], in test [12] and in [13] was inactive. Further, the Potency result in test [2], in [3], in test [4], in test [8], in test [9] and in test [10] was “inactive” throughout. In addition, the Potency in [5] is 13.3 µM (active).

On to `CC(=O)NCc1c(I)c(NC(C)=O)c(I)c(C(=O)O)c1I`, for which the result in [1], in test [14], in test [15], in test [6], in test [7] and in [16] was inactive. In addition, the compound was called inactive in test [11], in test [12], in test [13] and in [18]. The Potency result in [2], in [3], in test [4], in [5], in [17] and in test [9] was “inactive” each time. Also, the Potency entry in [10] was “inactive”.

For the compound `O=S(O)(O)=S`, in [1], the activity change is -0.163% [at 8.39 µM]. Moreover, the activity change, negative = inhibition in [2] is 0.751% [at 8.39 µM]; in [16], 2.15% [at 8.39 µM]; in [8] it was 2.55% [at 8.39 µM]. Also, the figures for the activity, negative = inhibition in test [14] and in [18] were 6.44% [at 8.39 µM] and 1.85% [at 4.65 µM], respectively. The activity change, negative = cytotoxicity was 1.18% [at 8.39 µM] in [3]; -9.09% [at 8.39 µM] in test [4]; 4.48% [at 8.39 µM] in test [15]; 1.38% [at 8.39 µM] in [19]; 5.98% [at 8.39 µM] in [9]; -1.49% [at 8.39 µM] in test [10]. Also, in [12], the activity change, negative = cytotoxicity is 1.63% [at 6.97 µM]. In addition, the activation in test [6] is 0.31% [at 8.39 µM]; in test [17] it was -0.0718% [at 8.39 µM]; in test [13], 3.3% [at 6.97 µM]. Also, the cAMP activity change in [7] was 0.958% [at 8.39 µM]. Further, the viability change, negative = cytotoxic in test [11] was -0.132% [at 6.97 µM].

With `CCOC(=O)/C=C/c1ccccc1`, the compound was called inactive in [1], in test [15], in test [6], in [7], in test [16] and in [11]. For the same compound, the compound was called inactive in test [12], in test [13] and in test [18]. Also, the Potency result in [2], in test [3], in [4], in test [19], in test [17] and in test [8] was “inactive” each time. For the same compound, the Potency result in test [9] and in test [10] was “inactive” in each case.

On to `CCCCOC(=O)c1ccccc1`, for which the result in test [1], in [6], in test [7], in [11], in [12] and in [13] was inactive. The outcome in test [18] was inactive. Also, the Potency result in [2], in [3], in test [4], in test [5], in test [19] and in test [17] was “inactive” each time. Besides, the Potency result in test [8], in [9] and in test [10] was “inactive” throughout.

On to `Cc1cccc(OCC(O)CNC(C)(C)C)c1C` (centres undefined), for which the compound was called inactive in [1], in test [15], in test [7], in [16], in test [11] and in test [12]. The result in test [13] and in test [18] was inactive. For the same compound, the Potency result in test [2], in [3], in [5], in test [19], in [17] and in test [8] was “inactive” in each case. Also, the Potency result in test [10] was “inactive”. In addition, the Potency in test [4] was 13.3 µM (active).

As to `CC(C)OC(=O)CCCCC(=O)OC(C)C`, the call in [1], in test [14], in test [6], in test [7], in test [16] and in test [11] was inactive. For the same compound, the call in test [12], in [13] and in test [18] was inactive. Moreover, the Potency entry in [2], in test [3], in [4], in test [19], in [17] and in test [8] was “inactive” each time. Besides, the Potency entry in test [9] and in test [10] was “inactive” throughout.
